Source: PubChem BioAssay (NCI)
“And” between values parts separate entries of the source, which are not always exact repeats. Equal entries are not always repeated. This is part of a sample that, as a whole, favours compounds with a hit. Of some 83,000 tested, about 20% had one in any assay.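 Treatment: one concentration, 48 hours, 96-well format. Scoring: percent growth, with anything below 10 considered active.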 A structure can be active in one record and inactive in another. The source made the active and inactive calls.

What was measured:
Experiment in all cases: NCI-60 one-dose screen, 48 h (100 = growth as untreated, 0 = no growth, -100 = all killed)
Settings in all cases: 10 µM unless noted
DU-145 prostate = test system: DU-145 prostate
K-562 leukemia = test system: K-562 leukemia
MALME-3M melanoma = test system: MALME-3M melanoma
MDA-MB-231 breast = test system: MDA-MB-231 breast
RXF 393 renal = test system: RXF 393 renal
SF-268 CNS = test system: SF-268 CNS
SF-295 CNS = test system: SF-295 CNS
SF-539 CNS = test system: SF-539 CNS
UACC-257 melanoma = test system: UACC-257 melanoma
M14 melanoma = test system: M14 melanoma

SMILES: CCCCCN(CCCCC)CC(O)c1cc2c(c3ccccc13)CCCC2 (stereo not given)
- growth (DU-145 prostate): 75.5% (inactive) and 80.2% (inactive)
- growth (K-562 leukemia): 23.5% (inactive) and 24.7% (inactive)
- growth (MALME-3M melanoma): 65.4% (inactive) and 74.3% (inactive)
- growth (MDA-MB-231 breast): 8.63% (active) and 59.1% (inactive)
- growth (RXF 393 renal): 26% (inactive) and 87.5% (inactive)
- growth (SF-268 CNS): 86.7% (inactive) and 80% (inactive)
- growth (SF-295 CNS): 55.5% (inactive)
- growth (SF-539 CNS): 68.8% (inactive) and 52% (inactive)
- growth (UACC-257 melanoma): 71.9% (inactive) and 71.5% (inactive)
- growth (M14 melanoma): 76.8% (inactive) and 72.4% (inactive)

SMILES: NCCSC(C[N+](=O)[O-])c1ccccc1Cl (stereo not given)
- growth (DU-145 prostate): 37.6% (inactive)
- growth (K-562 leukemia): -48.3% (active)
- growth (MALME-3M melanoma): 98.8% (inactive)
- growth (MDA-MB-231 breast): 115% (inactive)
- growth (RXF 393 renal): 11% (inactive)
- growth (SF-268 CNS): 84.8% (inactive)
- growth (SF-295 CNS): 101% (inactive)
- growth (SF-539 CNS): 94.6% (inactive)
- growth (UACC-257 melanoma): -3.93% (active)
- growth (M14 melanoma): 74.4% (inactive)

SMILES: COc1ccc(Cn2c(NCCN=C(N)N)nc(=O)n(Cc3ccc(F)cc3)c2=O)cc1
- growth (DU-145 prostate): 104% (inactive) and 115% (inactive)
- growth (K-562 leukemia): 89.6% (inactive) and 94% (inactive)
- growth (MALME-3M melanoma): 91.7% (inactive) and 91.1% (inactive)
- growth (MDA-MB-231 breast): 107% (inactive) and 103% (inactive)
- growth (RXF 393 renal): 95.5% (inactive) and 109% (inactive)
- growth (SF-268 CNS): 61.8% (inactive) and 52.5% (inactive)
- growth (SF-295 CNS): 102% (inactive)
- growth (SF-539 CNS): 102% (inactive) and 89.7% (inactive)
- growth (UACC-257 melanoma): 89.4% (inactive) and 101% (inactive)
- growth (M14 melanoma): 97.9% (inactive) and 100% (inactive)

SMILES: CCCCCn1sc(=O)n(Cc2ccc(CNC(=O)C(C)c3ccc(CC(C)C)cc3)cc2)c1=O (stereo not given)
- growth (DU-145 prostate): 99.9% (inactive) and -93.4% (active)
- growth (K-562 leukemia): 2.12% (active)
- growth (MALME-3M melanoma): 99.8% (inactive) and -72.1% (active)
- growth (MDA-MB-231 breast): 93.3% (inactive) and -54.7% (active)
- growth (RXF 393 renal): -91.7% (active)
- growth (SF-268 CNS): 94.5% (inactive) and -59.7% (active)
- growth (SF-295 CNS): 94.3% (inactive) and 47.1% (inactive)
- growth (SF-539 CNS): 93.6% (inactive) and -92.8% (active)
- growth (UACC-257 melanoma): 96.7% (inactive) and -19.5% (active)
- growth (M14 melanoma): 95.2% (inactive) and -67.6% (active)

SMILES: Clc1ccc(SSc2ccc(Cl)cc2)cc1
- growth (DU-145 prostate): 103% (inactive) and 109% (inactive)
- growth (K-562 leukemia): 100% (inactive)
- growth (MALME-3M melanoma): 95% (inactive) and 119% (inactive)
- growth (MDA-MB-231 breast): 107% (inactive) and 62.2% (inactive)
- growth (RXF 393 renal): 96.1% (inactive) and 86% (inactive)
- growth (SF-268 CNS): 94.4% (inactive) and 72.4% (inactive)
- growth (SF-295 CNS): 103% (inactive) and 93.8% (inactive)
- growth (SF-539 CNS): 99.5% (inactive) and 88.7% (inactive)
- growth (UACC-257 melanoma): 91.5% (inactive) and 98.3% (inactive)
- growth (M14 melanoma): 93.6% (inactive) and 94.1% (inactive)

SMILES: OCCN1CCN(CCO)CC1
- growth (DU-145 prostate): 117% (inactive) and 111% (inactive) and 123% (inactive)
- growth (K-562 leukemia): 96.3% (inactive) and 100% (inactive) and 104% (inactive)
- growth (MALME-3M melanoma): 105% (inactive) and 97.4% (inactive) and 107% (inactive)
- growth (MDA-MB-231 breast): 106% (inactive) and 107% (inactive) and 114% (inactive)
- growth (RXF 393 renal): 114% (inactive) and 95.6% (inactive) and 120% (inactive)
- growth (SF-268 CNS): 107% (inactive) and 101% (inactive) and 105% (inactive)
- growth (SF-295 CNS): 94.9% (inactive) and 82.6% (inactive) and 110% (inactive)
- growth (SF-539 CNS): 105% (inactive) and 91.1% (inactive) and 106% (inactive)
- growth (UACC-257 melanoma): 117% (inactive)
- growth (M14 melanoma): 102% (inactive) and 91.1% (inactive) and 103% (inactive)

SMILES: O=C(O)CCCCc1ccc([N+](=O)[O-])cc1
- growth (DU-145 prostate): 106% (inactive) and 114% (inactive)
- growth (K-562 leukemia): 83.7% (inactive) and 103% (inactive)
- growth (MALME-3M melanoma): 102% (inactive) and 106% (inactive)
- growth (MDA-MB-231 breast): 112% (inactive) and 95% (inactive)
- growth (RXF 393 renal): 116% (inactive) and 148% (inactive)
- growth (SF-268 CNS): 98.9% (inactive) and 115% (inactive)
- growth (SF-295 CNS): 113% (inactive)
- growth (SF-539 CNS): 94.3% (inactive) and 102% (inactive)
- growth (UACC-257 melanoma): 125% (inactive) and 97.8% (inactive)
- growth (M14 melanoma): 102% (inactive) and 104% (inactive)

SMILES: COC(=O)c1nc(N)nc(C(=O)OC)c1C(=O)c1ccc(OC)cc1
- growth (DU-145 prostate): 97.2% (inactive) and 48.2% (inactive)
- growth (K-562 leukemia): 102% (inactive) and 52% (inactive)
- growth (MALME-3M melanoma): 100% (inactive) and 50.4% (inactive)
- growth (MDA-MB-231 breast): 107% (inactive) and 53.8% (inactive)
- growth (RXF 393 renal): 103% (inactive) and 9.98% (active)
- growth (SF-268 CNS): 97.9% (inactive) and 92.8% (inactive)
- growth (SF-295 CNS): 108% (inactive) and 102% (inactive)
- growth (SF-539 CNS): 97.4% (inactive) and 59.8% (inactive)
- growth (UACC-257 melanoma): 100% (inactive) and 86.7% (inactive)
- growth (M14 melanoma): 108% (inactive) and 48.5% (inactive)

SMILES: CCOC(=O)C(C(=O)OCC)C(c1ccccc1)N1CCN(c2ccccc2)CC1 (stereo not given)
- growth (DU-145 prostate): 127% (inactive) and 109% (inactive)
- growth (K-562 leukemia): 120% (inactive) and 93.5% (inactive)
- growth (MALME-3M melanoma): 92.2% (inactive)
- growth (MDA-MB-231 breast): 109% (inactive) and 125% (inactive)
- growth (RXF 393 renal): 102% (inactive) and 97.6% (inactive)
- growth (SF-268 CNS): 110% (inactive) and 100% (inactive)
- growth (SF-295 CNS): 108% (inactive) and 105% (inactive)
- growth (SF-539 CNS): 111% (inactive) and 118% (inactive)
- growth (UACC-257 melanoma): 98.6% (inactive) and 100% (inactive)
- growth (M14 melanoma): 102% (inactive) and 103% (inactive)

SMILES: O=CC(O)C(O)C(O)CO (stereo not given)
- growth (DU-145 prostate): 107% (inactive) and 108% (inactive)
- growth (K-562 leukemia): 114% (inactive) and 99.3% (inactive)
- growth (MALME-3M melanoma): 122% (inactive)
- growth (MDA-MB-231 breast): 92.5% (inactive) and 125% (inactive)
- growth (RXF 393 renal): 104% (inactive)
- growth (SF-268 CNS): 107% (inactive) and 100% (inactive)
- growth (SF-295 CNS): 121% (inactive)
- growth (SF-539 CNS): 88.1% (inactive) and 111% (inactive)
- growth (UACC-257 melanoma): 106% (inactive)
- growth (M14 melanoma): 113% (inactive) and 98% (inactive)

SMILES: CN1CCN(C2CCN(C(=O)Nc3cc(Oc4ccc(NC(=O)C5(C(=O)Nc6ccc(F)cc6)CC5)c(F)c4)ccn3)CC2)CC1
- growth (DU-145 prostate): 8.48% (active) and 69.1% (inactive)
- growth (K-562 leukemia): 0.176% (active) and 37.1% (inactive)
- growth (MALME-3M melanoma): -86.6% (active) and 60.2% (inactive)
- growth (MDA-MB-231 breast): -65.7% (active) and 68.3% (inactive)
- growth (RXF 393 renal): -91.7% (active) and 86.4% (inactive)
- growth (SF-268 CNS): -22.5% (active) and 90.8% (inactive)
- growth (SF-295 CNS): -87.8% (active) and 50.8% (inactive)
- growth (SF-539 CNS): -96.4% (active) and 58.7% (inactive)
- growth (UACC-257 melanoma): -91.6% (active) and 95.8% (inactive)
- growth (M14 melanoma): -77.3% (active) and 57% (inactive)

SMILES: CC(O)(CC(=O)CC(=O)c1ccccc1)c1ccccc1 (stereo not given)
- growth (DU-145 prostate): 143% (inactive) and 102% (inactive)
- growth (K-562 leukemia): 91.2% (inactive)
- growth (MALME-3M melanoma): 113% (inactive) and 96.5% (inactive)
- growth (MDA-MB-231 breast): 97.4% (inactive) and 88.5% (inactive)
- growth (RXF 393 renal): 94.1% (inactive) and 93.3% (inactive)
- growth (SF-268 CNS): 110% (inactive) and 98.8% (inactive)
- growth (SF-295 CNS): 91.1% (inactive)
- growth (SF-539 CNS): 104% (inactive) and 108% (inactive)
- growth (UACC-257 melanoma): 90.6% (inactive) and 110% (inactive)
- growth (M14 melanoma): 96.1% (inactive) and 96% (inactive)

SMILES: CN(C)CCCNC1=C(Cl)C(=O)c2ccccc2C1=O
- growth (DU-145 prostate): 75.2% (inactive) and 31.7% (inactive)
- growth (K-562 leukemia): -46.7% (active) and -23.9% (active)
- growth (MALME-3M melanoma): -82.7% (active) and -88.9% (active)
- growth (MDA-MB-231 breast): 69.6% (inactive) and 41.9% (inactive)
- growth (RXF 393 renal): 122% (inactive) and 2.27% (active)
- growth (SF-268 CNS): 102% (inactive) and 75% (inactive)
- growth (SF-295 CNS): 87% (inactive) and 72.2% (inactive)
- growth (SF-539 CNS): 102% (inactive) and 101% (inactive)
- growth (UACC-257 melanoma): 28.4% (inactive) and -96.6% (active)
- growth (M14 melanoma): -87% (active) and -99.1% (active)

SMILES: c1ccc2cc(C[n+]3ccn(Cc4ccc5ccccc5n4)c3)ccc2c1
- growth (DU-145 prostate): 21.9% (inactive) and 64.5% (inactive)
- growth (K-562 leukemia): 14.5% (inactive) and 21.2% (inactive)
- growth (MALME-3M melanoma): -27.2% (active) and 22.9% (inactive)
- growth (MDA-MB-231 breast): -2.02% (active) and 23.4% (inactive)
- growth (RXF 393 renal): 23.5% (inactive) and 45.4% (inactive)
- growth (SF-268 CNS): 11.9% (inactive) and 41.2% (inactive)
- growth (SF-295 CNS): 19.7% (inactive) and 60% (inactive)
- growth (SF-539 CNS): 13.8% (inactive) and 29.3% (inactive)
- growth (UACC-257 melanoma): -25.3% (active) and -8.7% (active)
- growth (M14 melanoma): 9.07% (active) and 35.4% (inactive)

SMILES: CC1=CCC2CC1C2(C)C (stereo not given)
- growth (DU-145 prostate): 98.6% (inactive) and 112% (inactive)
- growth (K-562 leukemia): 102% (inactive) and 98.4% (inactive)
- growth (MALME-3M melanoma): 101% (inactive) and 127% (inactive)
- growth (MDA-MB-231 breast): 95.8% (inactive) and 96.9% (inactive)
- growth (RXF 393 renal): 102% (inactive) and 71% (inactive)
- growth (SF-268 CNS): 115% (inactive) and 94.1% (inactive)
- growth (SF-295 CNS): 94.2% (inactive) and 106% (inactive)
- growth (SF-539 CNS): 102% (inactive)
- growth (UACC-257 melanoma): -8.84% (active) and 108% (inactive)
- growth (M14 melanoma): 98.3% (inactive) and 90.3% (inactive)
